Drawing on PubChem BioAssay AID743279 (National Center for Advancing Translational Sciences (NCATS), 2014), this text covers activity change for 90 molecules.

Each structure is given as a SMILES string. In all, about 360,000 compounds went through this assay and about 17,000 (4.7%) were called active. Another 5% or so got no clear call; they are omitted. Cut-off read from the data, not from the text of the source: active = activity change below about -50%; inconclusive = mostly about -30% to -49%; inactive = weaker than that. The entries come from a sample that favours actives as a whole.
% is set by controls: 0 for no effect and ±100 for the full control effect.

A short description of this assay: qHTS for Inhibitors of Inflammasome Signaling: IL-1-beta AlphaLISA Primary Screen. The note with it: THP-1 LPS/ATP IL-1B secretion, 16 h; at 57.5 µM, active compounds read low. The method, boiled down: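 THP-1 cells pretreated 1 hr with compounds (up to 57.5 uM final), then stimulated with LPS (250 ng/mL final) plus ATP (1.25 mM final); secreted IL-1B measured by AlphaLISA after 16 hr, decreased signal indicating inhibition.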
For orientation: qHTS replaces the single test concentration by a dilution series.
As to `CCOC(=O)c1c(C)[nH]c(C)c1C(=O)COC(=O)/C=C/c1cccc([N+](=O)[O-])c1`, the activity change is -15% (inactive). Then `O=C1C2C3C=CC(C3)C2C(=O)N1c1ncc([N+](=O)[O-])s1` (stereo not given), with 6.51% (inactive).

Take `COc1nnc(-c2ccc(C)c(S(=O)(=O)N(C)C)c2)c2ccccc12`: the activity change is -11.4% (inactive). As to `CC(=O)c1ccc(S(=O)(=O)N(C)CCCC(=O)N(C)Cc2ccccc2F)cc1`, the activity change is -0.0792% (inactive). The figure for `COc1cccc(C(O)c2nc(-c3ccc(C)c(C)c3)cs2)c1` (stereo not given) is 27% (inactive); for `COC(=O)Cc1ccc(OC2(C)CCN(Cc3ccc4c(c3)OCCO4)C2)cc1` (stereo not given) it is 12.5% (inactive); for `COc1ccc(C(=O)CN2C(=O)NC3(CCc4ccccc43)C2=O)c(OC)c1` (stereo not given) it is -22.2% (inactive). Then `Cc1nc2sc(C(=O)c3ccccc3)c(N)c2c2c1CCCC2`, with -96% (active); and `O=[N+]([O-])c1ccc(COc2ccccc2CN2CCOCC2)cc1`, with -17.6% (inactive); and `CC1(C(=O)NS(=O)(=O)c2cccc(F)c2)CCN1C(=O)Cc1cc(F)ccc1F` (stereo not given), with 17.9% (inactive). The figure for `CC(C)C[C@@H]1Cc2[nH][nH]c(=O)c2[C@H](CCc2ccccc2)O1` is -2.24% (inactive). On to `COc1ccc(CNC(=O)Cc2ccc(-c3ccccc3)cc2)cc1OC`, for which the activity change is 0.934% (inactive).

Turning to `CCN(CC)CCn1c2ccc(Cl)cc2c2nc(C)sc21`, the activity change is -29.9% (inactive). As to `CC(C)C(NC(=O)OCc1ccccc1)C(=O)OCC(=O)N1C(C)CCCC1C` (stereo not given), the activity change was -2.86% (inactive). Then `CC(NCc1ccccc1OC1CCCC1)c1ccccc1` (stereo not given), with -82.2% (active); and `CCCC/C=C/c1cccc2nncn12`, with 0% (inactive); and `Cc1cc(C)c2nc(N(CCN(C)C)C(=O)/C=C/c3cccs3)sc2c1`, with 16.5% (inactive).

Take `CC(C)Oc1ccc(C2NC(=O)NC2=O)cc1` (stereo not given): the activity change is 10.2% (inactive). Then `Cc1cc(C)n(-c2ccc(C(=O)O)cc2[N+](=O)[O-])n1`, with 40.6% (inactive); and `CCCc1[nH]nc2c1C(c1ccc(Br)s1)C(C#N)=C(N)O2` (stereo not given), with -99.8% (active). Then `O=S(=O)(NCC1CCCO1)c1ccc2ccccc2c1` (stereo not given), with 1.02% (inactive); and `COc1ccc(OC)c(C(=O)NC(CC(N)=O)c2ccc(N3CCC(N4CCCCC4)CC3)c([N+](=O)[O-])c2)c1` (stereo not given), with 13.4% (inactive).

On to `CCCS(=O)(=O)NC(=O)C1(C)CCN(C(=O)c2sccc2C)C1` (stereo not given), for which the activity change was 6.04% (inactive). Then `COc1cc(OC)cc(-c2nnc(N(C)C(=O)c3ccncc3)s2)c1`, with -18.8% (inactive); and `CC1CCCC(C)N1C(=O)CN1CCN(c2nc(-c3ccc(F)cc3)cs2)CC1` (stereo not given), with -52.3% (active); and `COc1cc2c(cc1OC)CN(CC(=O)Nc1ccc(F)cc1)CC2`, with 14% (inactive). Then `CCC(C(=O)OCCN(CC)CC)c1ccccc1` (stereo not given), with -16.3% (inactive); and `CCCOc1ccc(F)cc1-c1cc(C(=O)Nc2ccc(F)cc2)[nH]n1`, with 3.22% (inactive); and `COc1cccc(OCc2nnc3n2N=C(c2ccccc2)C(CC(=O)O)S3)c1` (stereo not given), with 29.1% (inactive).

On to `CCOC(=O)c1c(-c2ccccc2)oc2cc(Br)c(O)c(C=O)c12`, for which the activity change is -98% (active). The figure for `O=C(N/N=C\c1cc2c(cc1Cl)OCO2)c1ccc(Br)s1` is 7.39% (inactive); for `CN(C)CCN1CCN(c2cc(-c3cccc(Cl)c3)nc3ccnn23)CC1` it is 6.44% (inactive). Then `COc1ccc(NC(=S)NCC2CCN(c3ccc(OC)cc3)C2)cc1` (stereo not given), with -82.6% (active); and `CCC(=O)Nc1ccc2c(c1)nc(CCN1CCN(c3ccccn3)CC1)n2C`, with -3.98% (inactive). On to `O=C(CCNC(=O)c1ccc(Cl)cc1)NC1CCCc2ccccc21` (stereo not given), for which the activity change is 1.14% (inactive). The figure for `COc1ccc(-n2c(Cc3cccn3C)nnc2SCC(=O)Nc2cc(C)cc(C)c2)cc1` is -24.7% (inactive).

As to `NNc1cccc(C=Cc2ccccc2)cc1=O`, the activity change is -13.4% (inactive). The figure for `CCN(CC)C(=O)N(CC)Cc1ccccc1` is 3.47% (inactive). Then `Cc1cccc(OCC(O)CN2CCN(CCN3C(=O)c4cccc5cccc(c45)C3=O)CC2)c1C` (stereo not given), with -52.3% (active).

As for `Cc1ccc(S(=O)(=O)N2CCN(c3ncnc4ccccc34)CC2)cc1`, the activity change was -9.9% (inactive).

On to `CCOc1cc2ccccc2cc1C(=O)Nc1ccccn1`, for which the activity change is 9.73% (inactive). The figure for `O=C(Nc1cccc(Br)c1)c1ccc2snnc2c1` is -14.1% (inactive); for `Cc1ccc(NC(=O)c2cc(-c3ccccc3O)n[nH]2)cc1C` it is -6.84% (inactive); for `O=C(CSc1nnnn1-c1ccccc1)NCc1ccco1` it is 2.34% (inactive). Then `O=c1[nH]nc(SCCS(=O)(=O)c2ccc(F)cc2)n1-c1ccccc1C(F)(F)F`, with -96.7% (active); and `O=C1NN(c2ccccc2)C(=O)/C1=C/c1ccc(-c2cccc(C(=O)O)c2)o1`, with -4.59% (inactive). On to `O=C(Cc1ccc(F)cc1)N1CCN=C1SCc1cccc([N+](=O)[O-])c1`, for which the activity change was 26.2% (inactive).

As for `COc1ccc2c(c1)C(=O)CC(c1ccccc1)O2` (stereo not given), the activity change was -12.1% (inactive). For `COc1ccc2sc(-c3ccc(N(C)C)cc3)c(-c3ccc4cc[nH]c4c3)c2c1`, the activity change was -13.1% (inactive). Then `CCC(CO)Oc1cc(NC(=O)c2cccc3ccccc23)c2ncn(C(C)C)c2c1` (stereo not given), with -67.6% (active); and `COC(=O)Cn1cc(/C=C/[N+](=O)[O-])c2ccccc21`, with -27.5% (inactive). The figure for `COc1ccccc1OCc1ccc(C(=O)N2CCN(C)CC2)o1` is 10.8% (inactive); for `CCc1ccccc1NC(=O)CSc1nnc([C@@H](NC(=O)OC(C)(C)C)C(C)CC)o1` (stereo not given in full) it is 9.72% (inactive). The figure for `O=c1ccnc(Nc2ccc(Cl)cc2)[nH]1` is 0% (inactive).

Consider `Cn1cnnc1Sc1ccc(CN2CCN(C3CCCC3)C(CCO)C2)o1` (stereo not given), for which the activity change was 0.321% (inactive).

With `CN(C)CCNc1ccc(-c2n[nH]c(=O)c3ccccc23)cc1[N+](=O)[O-]`, the activity change was -56.7% (active). Then `CN(CC(=O)NC1CCCCC1)S(=O)(=O)c1ccc(Br)s1`, with 2.52% (inactive); and `Cc1nc(N)sc1N=Nc1c(C)n(C)n(-c2ccccc2)c1=O`, with 15.5% (inactive). Then `NS(=O)(=O)c1ccc(CCNS(=O)(=O)c2cccc3cccnc23)cc1`, with 7.82% (inactive); and `COc1cc2c(cc1OC)CN(C(=O)c1ccc(S(=O)(=O)N3CCCCCC3)cc1)CC2`, with -4.82% (inactive); and `Fc1ccc(Cn2nnnc2C(c2cccs2)N2CCCCCC2)cc1` (stereo not given), with -13.3% (inactive). Then `COc1ccc(C(=O)NCCNc2ccc([N+](=O)[O-])cn2)cc1`, with 40.6% (inactive).

Take `CC(=O)NC(c1ccccc1)c1nc(-c2cccc(C(C)C)c2)cs1` (stereo not given): the activity change was -14.5% (inactive). As to `O=C(Nc1ccc(S(=O)(=O)NCC2CCCO2)cc1)c1ccc(F)cc1` (stereo not given), the activity change was 11.6% (inactive). The entry for `O=C(c1cc2ccccc2o1)N1CCN(c2cccc(C(F)(F)F)c2)CC1` is “inactive”; for `COC(=O)N/N=C/c1cn(CCCOc2ccc(C)cc2)c2ccccc12` it is -91% (active). The figure for `CCCC(=O)Nc1nc2ccc(NC(=O)c3c(F)c(F)c(OC)c(F)c3F)cc2s1` is 11.7% (inactive); for `COc1cc(S(=O)(=O)Nc2ncn[nH]2)ccc1Cl` it is 8.42% (inactive). Consider `COc1ccc(-c2csc(Cc3nc(O)cs3)n2)cc1`, for which the activity change is -95.7% (active).

With `C=C(C)COc1ccc(-c2nc(N)ncc2-c2ccccc2OC)c(O)c1`, the activity change is -26.4% (inactive). Then `CCC(C)NC(=O)c1ccc(NC(=O)CC2SC(N3CCCCC3)=NC2=O)cc1` (stereo not given), with -15.8% (inactive); and `COc1ccc(-n2cc(CNC3CCOCC3)c(-c3cccc(F)c3)n2)cc1`, with -66.6% (active); and `C=CCNC(=O)/C(=C\c1cccc([N+](=O)[O-])c1)NC(=O)c1ccccc1`, with 11.9% (inactive). Take `CCOC(=O)c1ccc(COC(=O)CCc2nc(-c3ccccc3)c(-c3ccccc3)o2)cc1`: the activity change was 31.5% (inactive). The figure for `CN(C)C(=O)c1nc2ccc(Cl)cn2c1CNCc1cccc(OC(F)(F)F)c1` is 32.2% (inactive); for `Cc1cc(NC(=O)Nc2ccccc2[N+](=O)[O-])no1` it is -17.8% (inactive). The figure for `Cc1ccc(C(C(=O)NCC2CCCO2)N(C(=O)c2snc(C(N)=O)c2N)c2ccc(C(C)C)cc2)o1` (stereo not given) is -54.6% (active). With `CC(=O)N[C@H]1[C@H]([C@H](O)[C@H](O)CO)OC(C(=O)O)=C[C@@H]1O`, the activity change was 1.96% (inactive). The figure for `CCCCc1ccc(S(=O)(=O)NC(=O)C2(C)CCN2C(=O)c2c(C)noc2C)cc1` (stereo not given) is 24.9% (inactive). Then `COC(=O)c1ccc(C2C(Oc3ccccc3C)C(=O)N2CCc2ccc(OC)c(OC)c2)cc1` (stereo not given), with -21.3% (inactive); and `FC(F)(F)c1cccc(N/N=C/c2ccccc2)c1`, with -1.73% (inactive); and `Cc1cc(NC(=O)CCN2CCN(Cc3ccccc3)CC2)ccc1Br`, with -54% (active).

As for `COc1ccc(CC(N)c2csc(NC(=O)NC(c3ccccc3)c3ccccc3)n2)cc1` (stereo not given), the activity change is -61.5% (active). Then `COC(=O)C1=CN(Cc2ccc(OC)c(OC)c2)C=C(C(=O)OC)C1c1cccs1`, with 17.5% (inactive). Regarding `COc1ccc(Cl)cc1-c1cc(C(=O)Nc2cc(OC)c(OC)c(OC)c2)[nH]n1`, the activity change is -10.3% (inactive). For the molecule `N#C/C(=C/c1ccc(-c2ccccc2[N+](=O)[O-])o1)C(=O)NCCN1CCCCC1`, the activity change was -54.1% (active). As for `COc1ccccc1/C=C/C=N/n1c(-c2ccc(Cl)cc2Cl)n[nH]c1=S`, the activity change is 0% (inactive). Then `CC(=O)c1cccc(-c2cnc3c(NC=O)cc(-c4cccc(C(=O)N(C)C)c4)cn23)c1`, with 107% (inactive); and `CCc1ccc2nc(N(CCCN(C)C)C(=O)c3ccc4c(c3)OCCO4)sc2c1`, with -61.9% (active); and `Cc1ccc2nc(SCC(=O)N3CC(C)OC(C)C3)nc(=O)n2c1` (stereo not given), with 13.3% (inactive).
